Screens from PubChem.
Compounds with a hit are over-represented: about 8.7% of the library has one in this group of screens.
Pf growth 48h: Primary qHTS for delayed death inhibitors of the malarial parasite plastid, 48 hour incubation; P. falciparum luciferase growth in erythrocytes, 48 h; Potency, µM (series often up to 28.7 µM), inactives show top-dose activity change, negative = inhibition, hits mostly inhibitors; 310,000 compounds, 5.9% hits; AID 504832, 2011
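Luminescence readout; reporter = integrated firefly luciferase in P. falciparum. RBC culture at 2% hematocrit, 0.1% parasitemia final, 37 C/5% CO2; decreased signal taken as growth inhibition.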
VACV Venus inh: qHTS for Stage-Specific Inhibitors of Vaccinia Orthopoxvirus: Venus Reporter Primary qHTS | Potency, µM (highest dose often 36.5 µM), inactives show at the highest dose activity change, negative = inhibition, actives largely listed as inhibitors | 330,000 compounds, 0.46% hits | AID 720580, 2013 | Vaccinia virus Venus reporter expression, fluorescence; calls by dose curve; tested in A549 cells; also: nearly all actives have a fitted effect of over 30% in size
Pf growth 96h: Primary qHTS for delayed death inhibitors of the malarial parasite plastid, 96 hour incubation | 320,000 compounds, 6.9% hits | Potency, µM (highest dose often 28.7 µM), for the others: top-dose activity change, negative = inhibition, actives largely listed as inhibitors | P. falciparum luciferase reporter growth, 96 h | AID 504834, 2011
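Parasite growth measured via integrated firefly luciferase reporter in P. falciparum. Infected erythrocytes at 2% hematocrit, 0.05% parasitemia final were treated 96 hours at 37 C under 5% CO2, and luminescence was read.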
AMA1-RON2 inh: qHTS for Inhibitors of AMA1-RON; Towards Development of Antimalarial Drug Lead: Primary Screen | Plasmodium falciparum AMA1 (3D7) - RON2 peptide interaction | AlphaScreen AMA1-biotinylated RON2 peptide binding | AID 720542, 2013 | Potency, µM (series often up to 58.2 µM), inactives show at the top dose activity change, negative = inhibition, usual class: inhibitors | 360,000 compounds, 0.2% hits;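 also: 0% = vehicle wells and -100% = peptide control; nearly all actives have a fitted effect of over 45% in size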
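AMA1 (3D7) with his tag at 25 nM final met compounds first, then biotinylated RON2 peptide at 25 nM; detection used donor plus acceptor beads, 10 µg/mL apiece, read by AlphaScreen after 30 min at room temperature.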
VACV mCherry inh: qHTS for Stage-Specific Inhibitors of Vaccinia Orthopoxvirus: mCherry Reporter Primary qHTS; Potency, µM (series often up to 36.5 µM), inactives show top-dose activity change, negative = inhibition, hits mostly inhibitors; AID 720579, 2013; 310,000 compounds, 0.63% hits; Vaccinia virus mCherry reporter infection, fluorescence; calls by dose curve; tested in A549 cells; also: nearly all actives have a fitted effect of over 35% in size
* marks the source's active call; other numbers are inactive results; i = inactive; u = inconclusive; x = no result given; [ ] = another dose, or the depositor's remark. Unless noted, calls follow the shape of the dose curve; as a rule, active = well fitted curve in the direction sought with a large enough effect; inconclusive = small, poorly fitted or top-dose-only effect, or another doubt; inactive = no such curve, though single readings can be large; an effect the other way counts as inactive or inconclusive. Unless noted, % is scaled to controls: 0 for no effect and ±100 for the full control effect; potency is read from the fitted curve at half-maximal effect.

SMILES	Pf growth 48h	VACV Venus inh	Pf growth 96h	AMA1-RON2 inh	VACV mCherry inh
Cc1cc2ncn(CCOc3ccccc3C#N)c2cc1C	u	-29.0%	13.1µM*	5.2%	x
Oc1ccc(Br)cc1-c1nc2cnccn2c1NC1CCCC1	2.62µM*	x	-3.7%	24.0%	x
OC(COCC1COc2ccccc2O1)CN1CCN(c2ccccc2F)CC1 (stereo unspecified)	31.5%	-16.0%	7.38µM*	3.1%	x
CC(=O)Nc1sc2c(c1C(c1ccc(F)cc1)N1CCOCC1)CCCC2 (stereo unspecified)	x	u	1.17µM*	7.4%	-14.7%
CC(C)Cc1nc2cc(NS(=O)(=O)N(C)C)cc(C(=O)N3CC4(C)CC3CC(C)(C)C4)c2n1C (stereo unspecified)	x	14.5%	x	x	-2.5%
COCc1nc2ccccc2n1CCOc1cccc(C)c1	x	-13.3%	x	x	-11.0%
CCn1c(=NC(=O)C2COc3ccccc3O2)sc2c(C)ccc(OC)c21 (stereo unspecified)	u	x	u	15.4%	x
O=C(O)Cn1cc(C(=S)N2CCCCC2)c2ccccc21	-0.8%	x	8.28µM*	-0.5%	x
COCCn1c(=NC(=O)CSCC(=O)NC2CCCCC2)sc2cc(OC)ccc21	u	-10.1%	-13.6%	5.4%	-10.8%
OC(COc1ccccc1F)CN1CCC(Cc2ccccc2)CC1 (stereo unspecified)	-15.9%	x	u	2.4%	x
CCCc1cc2c(=O)c(-c3ccc4c(c3)OCCO4)coc2cc1OS(C)(=O)=O	91.5%	u	u	14.2%[2.32 µM]	10µM*
Cc1ccc(C)c(NC(=O)c2cc(S(=O)(=O)N3CCN(c4cccc(Cl)c4)CC3)ccc2F)c1	x	-18.5%	x	x	-18.5%
O=C1C(Cc2ccccc2)Nc2ncnc(N3CCc4ccccc4C3)c2N1Cc1ccc(Cl)cc1 (stereo unspecified)	14.7µM*	u	6.57µM*	18.6%	u
CC(=O)N1CCc2cc(CNS(=O)(=O)c3ccccc3C(F)(F)F)ccc21	x	-18.2%	x	x	-11.5%
c1ccc(-c2nc(N3CCCCCC3)nc(-n3ccnc3)n2)cc1	u	4.1%	31.5%	-30.7%	-3.9%
Cn1c(=O)c2c(SCC(=O)N3CCCc4ccccc43)nc(CC(C)(C)C)nc2n(C)c1=O	-3.0%	11.2µM*	-4.9%	-6.1%	u
O=C(Nc1nc(-c2ccccn2)cs1)c1cc(Cl)ccc1[N+](=O)[O-]	13.1µM*	u	2.33µM*	-5.3%	u
Cc1c(C=O)c(C=O)c(C)n1Cc1ccccc1	x	-1.5%	5.22µM*	21.3%	-4.9%
Cc1ccccc1C(=O)N1CCN(c2ccc(NC(=O)c3ccco3)cc2Cl)CC1	3.29µM*	u	1.3%	-9.3%	u
Cc1nonc1OCC(C)(COc1nonc1C)NC(=O)c1ccc(Cl)cc1	8.28µM*	x	4.65µM*	0.7%	x
CC(Nc1nc(-c2ccc(F)cc2)cs1)c1nc2cc(Cl)c(Cl)cc2n1CCCO (stereo unspecified)	x	u	x	11.8%	10µM*
CC(=O)c1sc2c(c1N)c(=O)[nH]c(=O)n2-c1ccccc1	u	-1.8%	9.1%	-0.8%	-8.2%
C/C(Cl)=C\Cn1c(O)c(N=NC(N)=S)c2ccccc21	u	u	-13.9%	70.1%	0.316µM*
CCOc1cc(CNC(=O)c2ccc3c(c2)N(C)C(=O)C2CCCCN32)cc(OCC)c1OCC (stereo unspecified)	x	-16.2%	x	x	-22.8%
CCOc1cc(NC(=O)c2ccccn2)c(OCC)cc1NC(=O)c1cccc(C)c1	-19.5%[1.15 µM]	x	11.7µM*	20.6%	x
SMILES	Pf growth 48h	VACV Venus inh	Pf growth 96h	AMA1-RON2 inh	VACV mCherry inh
COc1ccc(OC)c(C2c3c(-c4ccc(Br)cc4)n[nH]c3C(=O)N2c2ccc(Cl)cc2)c1 (stereo unspecified)	x	-23.6%	x	x	u
CCOc1ccc(NS(=O)(=O)c2ccc3[nH]cc(C(=O)NCC4CCCO4)c(=O)c3c2)cc1 (stereo unspecified)	111.4%	2.8%	0.0294µM*	-0.1%	3.2%
COC(=O)CNC(=O)C1Cc2ccccc2CN1S(=O)(=O)c1ccc(F)cc1 (stereo unspecified)	-11.3%[0.00184 µM]	x	-6.9%	-4.7%	x
COC(=O)c1cccc(Nc2c3c(nc4ccccc24)CCC3)c1	11.7µM*	-24.6%	-5.4%	-4.1%	-20.0%
CCS(=O)(=O)C1=NSC2=NC(=O)/C(=C\c3ccc(OC(=O)c4ccco4)c(OC)c3)C(=N)N21	10.0%	8.5%[7.34 µM]	22.2%	-0.1%	-4.2%[7.34 µM]
Cc1ccc(CSc2ncn(-c3ccccc3)n2)cc1	x	-8.4%	u	39.9%	-11.9%
CC[n+]1ccc(C)c2cc(SC(F)(F)F)ccc21	u	-12.7%	0.0%	-25.6%	-14.0%
CC(C1CC1)N(Cc1ccccc1)C(=S)Nc1ccccc1Cl (stereo unspecified)	u	-11.8%	11.7µM*	24.3%	-24.5%
CN1Cc2c(N3CCOCC3)nc3sc(C(=O)c4ccc(Br)cc4)c(N)c3c2CC1(C)C	4.15µM*	-25.6%	9.28µM*	u	6.31µM*
Cn1c(SCC(=O)Nc2cccc(F)c2)nc2c(c1=O)SCC2	u	-16.8%	2.62µM*	8.5%	-1.3%
O=C(NCCc1ccccc1)C1(c2ccccc2)CCCC1	-22.0%	-8.0%	13.1µM*	21.2%	-15.8%
Cc1ccc2c(c1)Cc1c(nc(-c3ccc(F)cc3)nc1SCC(=O)N1CCCCC1)O2	x	-11.9%	x	x	-13.2%
CCOc1ccc(NC(=O)C2CCN(S(=O)(=O)c3c(C)noc3C)CC2)cc1	-0.7%	x	7.38µM*	34.0%	x
O=[N+]([O-])c1ccc2nc(NCCCO)nc(-c3ccccc3)c2c1	u	-22.6%	11.7µM*	-6.2%	u
Cc1cc(C)nc(-n2nc(C)c3c2NC(=O)CC3c2cccc(O)c2)n1 (stereo unspecified)	x	-10.7%	x	x	-13.6%
Cc1c(/C=C/c2ccnc3ccccc23)ccc(N(C)C)c1C	x	-7.3%	x	x	-28.1%
COc1ccc(-c2oc3ncnc(N)c3c2-c2ccccc2)cc1	x	x	-18.9%	-3.2%	x
O=C(CCl)Nc1cccc(S(=O)(=O)NC2=NCCC2)c1	3.29µM*	x	4.65µM*	-6.1%	x
Cc1cc(NC(=O)c2ccco2)ccc1NC(=O)Cc1cccs1	61.5%	-5.2%	6.57µM*	3.8%	x
Cc1cccc(NC(=O)Cn2cc(C(=O)C3CCCCC3)c3ccccc32)c1	x	0.0%	x	x	-5.1%
CN1CCc2nc3sc(C(=O)C45CC6CC(CC(C6)C4)C5)c(N)c3cc2C1	9.28µM*	-24.4%	2.62µM*	9.0%	x
CC(C)(C)[C@@H]1C=C(C(=O)N2CCN(Cc3ccc4c(c3)OCO4)CC2)O[C@H](OCc2ccc(CO)cc2)C1	10.4µM*	u	11.7µM*	-0.4%	u
